Reference: PubChem BioAssay (EPA / NIEHS)
Calls of active or inactive are those of the source. How the source made its calls: active means hit-call score of the fitted dose curve at least 0.9, where 1 is the maximum; inactive means score below 0.9.

experiment: ATG_ERE_CIS: Attagene CIS-FACTORIAL HepG2 Assay for Estrogen Response Element (ERE) (AID 2282940); conditions: HepG2 ERE cis-reporter, Attagene RNA transcript; actives raise or lower the signal
How it was run: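 Transient MRTU transfection of human HepG2; cis-element promoters; 24 h dosing; total RNA → RT (oligo dT) → PCR → 6-FAM primer extension → HpaI digest → CE fluorescence. Bidirectional fit, DMSO baseline.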

SMILES | outcome | AC50
COCC(=O)N(c1c(C)cccc1C)[C@H](C)C(=O)OC | inactive | –
CCOP(=S)(OCC)SCSc1cc(Cl)ccc1Cl | inactive | –
COc1ccc([N+](=O)[O-])cc1O | inactive | –
CCC[N+](CCC)(CCC)CCC | inactive | –
O=NN1CCOCC1 | inactive | –
CCOP(=S)(OCC)SCS(=O)(=O)C(C)(C)C | inactive | –
CC(c1ccc(O)cc1)c1ccc(O)cc1 | – | 0.701 µM (active)
C=C(C)[C@@H]1CC=C(C=O)CC1 | inactive | –
CCCCCCCCCCCCCl | inactive | –
O=S(=O)(C(Cl)(Cl)Cl)C(Cl)(Cl)Cl | inactive | –
O=C(Cc1ccccc1)OCCc1ccccc1 | inactive | –
OC[C@@H](O)[C@H]1O[C@@H]2O[C@H](C(Cl)(Cl)Cl)O[C@@H]2[C@H]1O | inactive | –
C[N+](C)(C)Cc1ccccc1 | inactive | –
CC1(C)[C@H](/C=C2\CCSC2=O)[C@@H]1C(=O)OCc1coc(Cc2ccccc2)c1 | inactive | –
C=CC(F)(C(F)(F)F)C(F)(F)C(F)(F)F (stereo unspecified) | inactive | –
CC(C)(C1CCC(O)CC1)C1CCC(O)CC1 (stereo unspecified) | – | 20.4 µM (active)
